42 sequences from PMC7819943, “Rice protein-binding microarrays: a tool to detect cis-acting elements near promoter regions in rice” can be followed below.

In all, about 35,000 sequences were measured (“fluorescence intensity (a.u.)”: median about 10,000, highest 2% from about 52,000 on). The entries come from a sample that favours the highest values as a whole.

The target in the assay is T1, OsWOX13 (Oryza sativa, UniProt Q5QMM3 1-267).
T1 sequence: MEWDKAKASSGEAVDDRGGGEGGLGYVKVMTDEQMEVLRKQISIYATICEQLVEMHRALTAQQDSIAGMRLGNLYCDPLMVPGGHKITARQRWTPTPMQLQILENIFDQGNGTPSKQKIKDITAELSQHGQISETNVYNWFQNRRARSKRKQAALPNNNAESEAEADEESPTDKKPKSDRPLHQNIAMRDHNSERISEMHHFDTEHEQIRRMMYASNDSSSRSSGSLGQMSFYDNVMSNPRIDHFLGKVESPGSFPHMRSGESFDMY
Put plainly: protein-binding microarray (RPBM); PBS, 2% BSA, 51.3 ng/ul salmon testes DNA, 50 uM zinc acetate, 200 nM TF, 25 C, 1 h; high values mean tight binding. The note with it: protein: recombinant; tags: N-terminal polyhistidine and DsRed monomer fusion (pET32a); label: CyDye5-dUTP incorporated in the synthesized complementary strand; 3' TTTTT single-stranded linker to array surface; dsDNA, one strand shown. An outline of the steps:
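The binding signal is fluorescence intensity per array feature (arbitrary units). Readings came from an Axon 4000B scanner after a washed, 2% BSA-blocked, double-stranded custom Agilent array had been incubated for 1 h at 25 °C with 200 nM protein and 50 µM zinc acetate. The protein was a Ni–NTA-purified transcription factor fused N-terminally to polyhistidine and DsRed, expressed in E. coli BL21-CodonPlus.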
In the case of “AATTTAATTAATTATGACTTCAGCTTGGTAGGTTCAGTTGCGGAGTCACCTAGTGCAG”, the binding signal was 53000 fluorescence intensity (a.u.).
For the sequence “TTTAATATTTATAATTAATGTCAAACATCAGATGTGATAGCGGAGTCACCTAGTGCAG”, the binding signal was 12700 fluorescence intensity (a.u.).
The same measure for “CATCTTTGACCGGTTAAATTAGATCCTGTTCTAGATGAGGCGGAGTCACCTAGTGCAG”: 3480 fluorescence intensity (a.u.).
The same measure for “CAGAATTTACAAAATGGATTGACCAAAAGCCTAATTAATTCGGAGTCACCTAGTGCAG”: 7770 fluorescence intensity (a.u.); for “AATTTGAATTTTGTTAAGTTAAATTTGATGAACTGGGGCCCGGAGTCACCTAGTGCAG”: 5490 fluorescence intensity (a.u.); for “TATTAGATTGGCTATAGATGAATTGGAGCTAGTAGTTGGCCGGAGTCACCTAGTGCAG”: 46700 fluorescence intensity (a.u.).
The value for “TTCATAATTAGCACATGTTTACTGTGGTATCACATGGACTCGGAGTCACCTAGTGCAG” was 25200 fluorescence intensity (a.u.); that for “TGTCCTCCTGCTCCTGATTGGATCGGTAGAAAGGTGGCGGCGGAGTCACCTAGTGCAG” was 11000 fluorescence intensity (a.u.).
Turning to “TCTGTATGGTCTACTTGTTTGATTGATTGATAATTTTACACGGAGTCACCTAGTGCAG”, the binding signal is 22300 fluorescence intensity (a.u.).
The same measure for “GTGATTAATTAATTATTAATTAATCGCTAATCAGGATAATCGGAGTCACCTAGTGCAG”: 65500 fluorescence intensity (a.u.); for “AATCAATTTAATAATTGATTAAACAGAGCAAATTTTAGCTCGGAGTCACCTAGTGCAG”: 65100 fluorescence intensity (a.u.); for “CTTTATTGATTGAGAGGAACTATCTACCTCTGTAATGACACGGAGTCACCTAGTGCAG”: 39200 fluorescence intensity (a.u.).
The same measure for “GAAGGATTGAGATATGATTGATTATTATATCATATACTCTCGGAGTCACCTAGTGCAG”: 55000 fluorescence intensity (a.u.).
Turning to “TCAAGCTTCTGCAATTTAGTTGATTGATCGAATTAATCAGCGGAGTCACCTAGTGCAG”, the binding signal is 24600 fluorescence intensity (a.u.).
For the sequence “TTCAATTGATTATGAACTGCTTGTACTCTAATCAATGGTACGGAGTCACCTAGTGCAG”, the binding signal was 55800 fluorescence intensity (a.u.).
As to “ATATTGATTGATTGGTTATTCGCAAGAAACATGACTGTTCCGGAGTCACCTAGTGCAG”, the binding signal is 63800 fluorescence intensity (a.u.).
Consider “ACAATGATTGATTAATGTTTGATAGTAACAGCCATGAGAGCGGAGTCACCTAGTGCAG”, for which the binding signal is 58800 fluorescence intensity (a.u.).
The value for “GGGAAGGCGGCGATTGATTTGATTTGACCAAGATTGGTCGCGGAGTCACCTAGTGCAG” was 28700 fluorescence intensity (a.u.).
The same measure for “GTCTTAATTATATTTGATAATCAACTTTATCCTTGGTTTGCGGAGTCACCTAGTGCAG”: 50800 fluorescence intensity (a.u.); for “GATCAATCATTTGCTGAGCTCGTGAATTCTGTCTGGTTCACGGAGTCACCTAGTGCAG”: 24300 fluorescence intensity (a.u.).
As for “TCTATAAATTGAACATGTTTCAAACCAGGCTTGCAAGTTGCGGAGTCACCTAGTGCAG”, the binding signal is 15500 fluorescence intensity (a.u.).
The same measure for “TGTAATTTGTTCTTGTTATCATCAATCCCATATAAACTGGCGGAGTCACCTAGTGCAG”: 22300 fluorescence intensity (a.u.); for “CCAAATTTAATTTTACCTATTTTAAATGTGGCGATATATCCGGAGTCACCTAGTGCAG”: 17900 fluorescence intensity (a.u.); for “AAGGTTAATTGGATCCATGCCACGCGAATTGTGGCAAATCCGGAGTCACCTAGTGCAG”: 22100 fluorescence intensity (a.u.).
The same measure for “GAATTAAATGATGTGTGAATAATGGATGGCTAGGATGCAACGGAGTCACCTAGTGCAG”: 9780 fluorescence intensity (a.u.); for “GTGCTCTAATTATTTGTATCTTACAGATAGATGACAGAGCCGGAGTCACCTAGTGCAG”: 19100 fluorescence intensity (a.u.); for “TTCATTAATCACAGATTCAATTTGCTCCTATATATAATCCCGGAGTCACCTAGTGCAG”: 12700 fluorescence intensity (a.u.).
For “GACAAGATCAGTCCTAATTATATATATGTTTTACCTTCTACGGAGTCACCTAGTGCAG”, the binding signal was 4490 fluorescence intensity (a.u.).
Take “AAGTGATTGCCCTGGCTCAGAGTTGAGTAAACAATCAGGCCGGAGTCACCTAGTGCAG”: the binding signal is 19900 fluorescence intensity (a.u.).
For the sequence “AAATTAATTAATACAATATATTCCTGCATGCCCTGTATAACGGAGTCACCTAGTGCAG”, the binding signal is 23800 fluorescence intensity (a.u.).
The same measure for “TGTTACTAATTTATTTGGAGGCTTCATGGTTGACCTATTGCGGAGTCACCTAGTGCAG”: 3440 fluorescence intensity (a.u.).
The same measure for “GTGATTGATTCGATTGATTGCCGCATCCACAGTTCTTTTCCGGAGTCACCTAGTGCAG”: 54700 fluorescence intensity (a.u.).
The value for “TTAATTAGATGCTCATATAAATATGGTGAAACCTGCATGCCGGAGTCACCTAGTGCAG” was 21500 fluorescence intensity (a.u.); that for “CTACTGATTGTATTGATTGGGTAGCTGGATTGAAGTTAATCGGAGTCACCTAGTGCAG” was 57000 fluorescence intensity (a.u.).
For the sequence “TTGAATTTAAATTTAAACGTATAGTGCCTTCCCTTTTACGCGGAGTCACCTAGTGCAG”, the binding signal was 22900 fluorescence intensity (a.u.).
Consider “AAAGTTAATCAAATTGACTAATTAGTGCTAGATATGTCCTCGGAGTCACCTAGTGCAG”, for which the binding signal was 60600 fluorescence intensity (a.u.).
The same measure for “CTTTATTGATAGGATAAAATTGTTACATCGTTTACCAGATCGGAGTCACCTAGTGCAG”: 52600 fluorescence intensity (a.u.).
On to “CGTAGAAGGGATTGGGTGAAATTACATGGGCATATAGGGACGGAGTCACCTAGTGCAG”, for which the binding signal is 4240 fluorescence intensity (a.u.).
The value for “ATAATTTGCTAATACTTAATTAATCACGTGTTAATGGATCCGGAGTCACCTAGTGCAG” was 36600 fluorescence intensity (a.u.).
The value for “ATTGACTTGACGACCGCCATGAATTCATCTCATCTCATCTCGGAGTCACCTAGTGCAG” was 5970 fluorescence intensity (a.u.); that for “GCAATCAATCAATCAATCATATATCCATATCAAATTAAGCCGGAGTCACCTAGTGCAG” was 61800 fluorescence intensity (a.u.).
The value for “GATTAATTGAAAGTTTACATGGACGACGTTGACTCGGGGCCGGAGTCACCTAGTGCAG” was 54700 fluorescence intensity (a.u.).
